# Screening data deposited in PubChem by several laboratories.
# A selection: hits, their analogues and other compounds. The true share with any hit is near 5.9%.
# DAX1 inh – inhibitors of human orphan nuclear receptor DAX1 (NR0B1) | P51843 | HEK293 Gal4-DAX1 luciferase reporter, luminescence | inhibition, % at 6.75 µM | 0.99% of 340,000 active;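 active = inhibition above the mean over all tested compounds plus 3 SD, cut at about 4.2% in these data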;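 note: inhibition shows as a rise in luminescence from relieved DAX1 repression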
# HSF1 inh – HSF1 inhibition; activity change, negative = inhibition, % at 7.5 µM (by protocol); NIH3T3-HGL HSE-luciferase, MG132-induced, luminescence 8 h; stronger effect = lower value; 0.77% of 300,000 active; AID 2098;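 active = more than half of replicate wells show activity change below -50%, luminescence cut by over half; inconclusive = some wells, but at most half, below -50%; inactive = no replicate well below -50%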;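 note: luciferase reports HSF-1 transcriptional activity via heat shock element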
# HSP90 inh – inhibitors of HSP90 luciferase refolding in rabbit reticulocyte lysate; AID 1789; inhibition, % at 5.6 µM; luciferase refolding luminescence, 3 h; 0.91% of 290,000 active;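 active = inhibition above the screen-wide mean plus 3 SD, computed separately per campaign, cut at about 16% in these data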;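 note: inhibitors lower the luminescence because luciferase stays unfolded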
# GAA850 FXN act – activators of GAA850 frataxin (FXN) promoter | activation, % at 6 µM | AID 540364 | 0.56% of 360,000 active | HEK293 lucGAA850 FXN promoter luciferase reporter, 24 h; percent of 10 µM SAHA response;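 active = activation above the average of all compounds screened plus 3 SD, cutoff fixed separately per campaign, cut at about 7.5% in these data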
# AHR act – human AHR activation | activation, % at 5 µM | 2.5% of 320,000 active | AHR-responsive luciferase reporter cells, luminescence | P35869; in the data active = activation above about 47%
# Target sequence (P35869 whole entry, looked up): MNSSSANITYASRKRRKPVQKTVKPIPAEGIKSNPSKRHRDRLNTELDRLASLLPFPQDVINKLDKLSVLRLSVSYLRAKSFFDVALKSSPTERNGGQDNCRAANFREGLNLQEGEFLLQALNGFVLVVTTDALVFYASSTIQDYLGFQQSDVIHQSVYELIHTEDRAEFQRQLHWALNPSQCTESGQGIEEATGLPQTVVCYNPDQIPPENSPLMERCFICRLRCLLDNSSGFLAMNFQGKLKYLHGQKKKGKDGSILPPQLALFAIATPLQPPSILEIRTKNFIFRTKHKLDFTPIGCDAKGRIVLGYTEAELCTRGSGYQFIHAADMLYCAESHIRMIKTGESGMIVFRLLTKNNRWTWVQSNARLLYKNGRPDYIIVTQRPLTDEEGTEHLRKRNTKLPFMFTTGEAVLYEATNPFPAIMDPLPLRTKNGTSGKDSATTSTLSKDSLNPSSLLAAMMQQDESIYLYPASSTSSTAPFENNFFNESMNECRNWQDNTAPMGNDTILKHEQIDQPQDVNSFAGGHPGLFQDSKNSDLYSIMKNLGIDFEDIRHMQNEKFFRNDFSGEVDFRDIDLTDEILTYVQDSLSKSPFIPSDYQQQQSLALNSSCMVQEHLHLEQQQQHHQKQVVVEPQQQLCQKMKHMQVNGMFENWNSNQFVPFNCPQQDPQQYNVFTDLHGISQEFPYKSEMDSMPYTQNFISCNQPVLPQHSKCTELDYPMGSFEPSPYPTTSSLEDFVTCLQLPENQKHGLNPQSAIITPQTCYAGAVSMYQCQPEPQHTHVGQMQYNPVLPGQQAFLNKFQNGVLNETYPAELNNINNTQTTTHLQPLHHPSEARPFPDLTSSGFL
# HSF-1 act – increases HSF-1 driven luciferase reporter signal. NIH3T3-HGL HSF-1 luciferase reporter, MG132, 8 h; 100% = twice DMSO control signal. activation, % at 9 µM. 1.7% of 300,000 active;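 active = mean replicate activation of at least 50% with a set share of replicates each reaching 50%; inconclusive = only one of those two conditions met; inactive = mean below 50% and too few replicates reaching it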
# Hits are given with their value; – = inactive; ? = inconclusive; · = no result shown.
SMILES,DAX1 inh,HSF1 inh,HSP90 inh,GAA850 FXN act,AHR act,HSF-1 act
CCOC(=O)c1ccc(-n2[nH]c(-c3ccccc3)cc2=O)cc1,–,-72,–,–,–,–
COc1cc(C(=O)Nc2nc3ccccc3[nH]2)cc(OC)c1OC,–,–,–,–,–,–
O=C(CCNC(=O)c1ccc(Cl)cc1)NNC(=O)c1ccc(F)cc1,–,·,·,–,·,·
COc1ccc(NC(=O)C(C)N2C(=O)c3ccccc3C2=O)c(OC)c1 (stereo unspecified),·,–,·,–,–,–
CCOc1ccc(NC(=O)C2CC(=O)N3CCCN=C3S2)cc1 (stereo unspecified),–,–,–,–,–,54
NC(c1ccccc1)c1csc(Nc2ccccn2)n1 (stereo unspecified),·,·,·,–,·,·
O=[N+]([O-])c1ccccc1C=CC=NN=Cc1ccccc1O,5.5,–,·,–,·,–
Cn1c(SCc2cccc(F)c2)nnc1-c1ccccn1,5.2,–,–,–,–,–
O=C(COC(=O)c1ccccc1-n1cnnn1)c1ccc(F)cc1,–,-53,·,–,–,–
CCOc1nc(NCCO)nc(Nc2ccc([N+](=O)[O-])cc2)n1,–,–,–,–,–,–
CCN1CCN(Cc2nnc(-c3ccc(C)cc3)o2)CC1,–,–,–,–,–,–
CCOC(=O)C(=CNc1ccc(C#N)cc1)C(=O)OCC,–,–,–,–,–,60
COc1ccc(CC2(CO)CCN(Cc3cnn(-c4ccccc4OC)c3)CC2)cc1,5.8,–,–,–,–,–
O=C(N/N=C/c1c(F)c(F)c(F)c(F)c1F)c1ccc(Cn2cc(Br)cn2)o1,–,–,–,–,–,–
COc1ccccc1N/C(N)=N/c1nc(C(F)(F)F)cc(=O)[nH]1,–,–,–,–,49.9,–
CN1CCN(S(=O)(=O)c2cccc(C(=O)Nc3ccccc3N3CCOCC3)c2)CC1,–,–,–,–,–,–
O=C(Nc1cccc(C(F)(F)F)c1)Oc1ccc(Cl)c2cccnc12,–,–,–,–,49,–
O=C(Cc1ccccc1)Nc1cc(Cl)ccc1Sc1ccccc1,–,–,–,–,–,57.8
COC(=O)C(C)Oc1ccc(-c2nccc(-c3cccs3)n2)cc1 (stereo unspecified),–,–,–,–,–,–
CC[C@@]12C(=O)N(c3cccc(F)c3)C(=O)N1[C@H](c1ccc(F)cc1)[C@@H]1C(=O)N(C3CCCCC3)C(=O)[C@@H]12,–,–,–,13,–,–
CCN(CC)C(=O)COC(=O)c1ccc(C)c(NC(=O)c2ccco2)c1,–,-59.2,–,–,–,–
Cc1cc(N=Nc2ccc(Cl)cc2)cc(CN2CCCC2)c1O,–,-60,–,–,–,–
Cc1cc(Cl)ccc1OCC(=O)N1CC(C)CC(C)C1 (stereo unspecified),–,–,–,–,–,–
CCOc1ccc(-c2nnc(-c3ccco3)o2)cc1OCC,7.7,–,–,–,–,–
O=C(Nc1oc2ccccc2c(=O)c1-c1ccc2c(c1)OCO2)c1ccco1,–,·,·,–,·,·
SMILES,DAX1 inh,HSF1 inh,HSP90 inh,GAA850 FXN act,AHR act,HSF-1 act
Cc1ncc([N+](=O)[O-])n1CC(=O)Nc1ccc(F)cc1,–,-73.9,–,–,–,–
CCCN1Cc2cccc(C(=O)N3CCN(c4ccc(OC)cc4)CC3)c2C1=O,–,-60,–,–,–,–
CC(C)CCN1C(=O)c2cccc3c(N)ccc(c23)C1=O,–,–,·,–,65,–
CCOC(=O)c1c(C)n(-c2ccc(C)cc2)c2c(CC(C)=O)c(Br)c(OC)c(O)c12,–,–,–,–,–,65
O=C(COc1ccccc1Cl)NCc1nc(-c2ccccc2)no1,–,–,–,–,47.6,–
CCc1nc2oc3ccccc3c(=O)c2cc1C(=O)OC,–,–,–,–,·,–
Nc1c(Cl)cc(C2=NCCn3c2c2ccc(C(F)(F)F)cc2[n+]3[O-])cc1Cl,–,–,·,–,54.5,–
Cc1nn(C)cc1/C=C/C(=O)c1cccs1,5.2,–,–,–,–,–
c1ccc(-c2nc(NCc3ccco3)c3ccccc3n2)nc1,–,–,–,–,–,–
Cc1nc2cc(-c3sccc3-n3cccc3)nn2c(C)c1C,–,–,–,–,69,–
Clc1ccc(-c2cnn3c(-c4ccncc4)ccnc23)cc1,–,–,–,–,72,–
Cc1cc(Br)ccc1NC(=O)c1ccco1,–,–,–,–,–,–
COc1ccc(-n2c(=S)[nH]c3cc(C(=O)Nc4ccc(F)cc4)ccc3c2=O)c(OC)c1,–,–,–,–,–,87
CC1CN(c2nc3ccccc3nc2SCC(=O)Nc2cccc(C(F)(F)F)c2)CC(C)O1 (stereo unspecified),–,–,·,–,–,–
O=C(CN1N=C(c2ccccc2)CCC1=O)NCc1ccco1,·,–,–,·,–,–
O=C1N=c2ccccc2=C1c1sc(=S)n(NC(=O)c2cccc(O)c2)c1O,–,–,–,–,·,–
O=C(CO/N=C/c1ccccc1)N1c2ccccc2Oc2ccccc21,–,–,16,–,–,–
COc1ccc(C2CCCCCN2C(=O)C2CCN(S(=O)(=O)c3cccc(C(C)=O)c3)CC2)cc1 (stereo unspecified),–,·,·,–,·,·
CC(=O)Oc1ccc(C(=O)Cc2ccc3ccccc3n2)c(O)c1C,–,–,–,–,–,76.4
CC(=O)Nc1c(Cl)c(Cl)c2c(c1Cl)Cc1cc(Cl)ccc1-2,–,·,·,–,·,·
COc1ccc([N+](=O)[O-])cc1NC(=O)CCS(=O)(=O)c1ccc(Br)cc1,–,–,–,–,–,–
O=C(COc1cccc(Br)c1)Nc1ccc(N2CCOCC2)cc1N1CCOCC1,–,·,·,–,–,·
CCOc1ccc(C2NC(=O)c3ccccc3O2)cc1 (stereo unspecified),–,–,–,–,–,–
C/C(N)=C(/C#N)C(=O)CSc1nnc(-c2ccccc2Br)o1,–,–,–,–,–,115.2
Cc1cccc(C)c1-n1nnnc1SCC(=O)N1CCNC1=O,–,·,·,–,·,·
O=C(Nc1cccc(-c2nc3cccnc3s2)c1)c1ccc(Cl)nc1,–,–,–,–,67.7,–
COc1ccc(CNC(=O)C2CCN(C(=O)c3csc(Nc4ccc(C)cc4)n3)CC2)cc1,–,–,–,–,–,–
